High-throughput results as filed in PubChem BioAssay.
Pf growth 48h: inhibits P. falciparum growth in the first generation, 48 h; P. falciparum luciferase growth in erythrocytes, 48 h; Potency, µM (titrated, usually from 28.7 µM), inactives show at the highest dose activity change, negative = inhibition, actives largely listed as inhibitors; hit rate 5.9% among 310,000; AID 504832; further: potency means the concentration at half of the fitted maximal effect; on the % scale 0 is the no-effect control and ±100 the full control effect
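Erythrocytes infected with P. falciparum carrying an integrated firefly luciferase reporter (2% hematocrit, 0.1% parasitemia final) were exposed to compounds in RPMI 1640 with 0.5% Albumax at 37 C, 5% CO2. Growth inhibition was scored as reduced luminescence.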
Shiga toxin inh: inhibitors of Shiga toxin in Vero cells | Vero cells, Shiga toxin protein synthesis inhibition reporter | inhibition, % at 38.7 µM | hit rate 9.2% among 290,000; in the data active means inhibition mostly above about 28%, no sharp cut-off; inactive means mostly below about 43%; further: 0% is about no effect
Pf growth 96h: P. falciparum growth inhibition at 96 hour, primary screen for plastid delayed-death inhibitors. hit rate 6.9% among 320,000. Potency, µM (top dose mostly 28.7 µM), for the others: at the top dose activity change, negative = inhibition, most hits filed as inhibitors. P. falciparum luciferase reporter growth, 96 h; further: potency means the concentration at half of the fitted maximal effect; on the % scale 0 is the no-effect control and ±100 the full control effect
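96 h incubation, 37 C, 5% CO2, of luciferase-reporter P. falciparum-infected RBCs (2% hematocrit, 0.05% parasitemia final) with test compounds; endpoint luminescence.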
NS1 function inh: influenza NS1 inhibition | AID 2326 | hit rate 0.4% among 270,000 | Potency, µM (titrated, usually from 46.1 µM), for inactives: at the highest dose activity, positive = more growth; calls by dose curve; further: potency means the concentration at half of the fitted maximal effect; actives are rising curves; nearly all actives have a fitted effect of over 50% in size
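Read-out: OD600 growth recovery of NS1-expressing budding yeast. Cells grown overnight at 30C in -URA glucose medium, washed, resuspended and diluted 1:100 in 2% galactose assay medium, pH 6.0. Same strain lacking NS1 served as positive control.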
Sm TGR block: inhibitors of Schistosoma mansoni thioredoxin glutathione reductase; AID 485364; purified TGR, DTNB reduction, TNB absorbance 405 nm; Potency, µM (doses to about 114 µM), inactives show top-dose activity change, negative = inhibition, hits mostly inhibitors; hit rate 3% among 360,000; Q962Y6; further: potency means the concentration at half of the fitted maximal effect; on the % scale 0 is the no-effect control and ±100 the full control effect; nearly all actives have a fitted effect of over 60% in size
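TGR 20 nM + NADPH 100 uM (dispensed conc.), cpd preinc 15 min RT; start with NADPH (500 uM addition) then DTNB (15 mM addition). Kinetic TNB absorbance, 405 nm filter. Four-parameter Hill fit across titration.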
CHX counter: counter-screen for Shiga toxin inhibitors: cycloheximide protein synthesis inhibition; hit rate 12% among 300,000; cell reporter, cycloheximide protein synthesis inhibition counterscreen; max response, %; AID 2314; in the data active means max response mostly above about 13%, no sharp cut-off; inactive means mostly below about 14%; further: read at 38.3 µM for the half of the compounds with a filed dose; 0% is about no effect
* = called active by the depositor; i = inactive; u = inconclusive; x = no result shown; [ ] = another dose, or the depositor's remark. This is a sample that favours compounds with a hit; in the whole collection about 21% have one here. Unless noted, the call rests on the fitted dose curve; in most records, active means well fitted curve in the direction sought with a large enough effect; inconclusive means small, poorly fitted or top-dose-only effect, or another doubt; inactive means no such curve, though single readings can be large; an effect the other way counts as inactive or inconclusive.

SMILES	Pf growth 48h	Shiga toxin inh	Pf growth 96h	NS1 function inh	Sm TGR block	CHX counter
c1ccc2[nH]c(SCC3CCCCO3)nc2c1 (stereo not drawn)	i	105*	i	3%	13%	34*
CCOC(=O)c1sc(=NC(=O)c2cccc(C)c2)n(C)c1C	322%	123*	195%	x	0%	24*
O=C(Nc1ccc(Cl)cc1)c1ccc2ncsc2c1	200%	123*	253%	-3%	-2%	46*
C#CCOCCOCCOCCNc1nc(N2CCOCC2)nc(N2CCN(C(=O)[C@H](Cc3cc4ccccc4[nH]3)n3cc([C@@H](N)C(C)CC)nn3)CC2)n1 (stereo partly drawn)	u	-8	2.9µM*	-3%	-21%	9
COCc1nnc(NC(=O)CC(C)C)s1	3%	0	u	9%	-2%	-2
Cc1ccn2c(Nc3ccccc3C)c(-c3cccnc3)nc2c1	u	-14	1%	-7%	6%	1
Cn1c(Nc2ccccc2)nc2ccccc21	3%	52	u	-12%	3%	25*
COc1cc(NC(=O)c2nc3cc(C)c(C)cc3n(C)c2=O)cc(OC)c1OC	x	x	x	x	5%	x
CC(=O)c1ccc(NC(=O)c2ccc(CN3C(=O)CCn4nc(C)cc43)cc2)cc1	x	x	x	x	1%	x
CCOC(=O)N1CCN(c2nc(-c3ccc(OC)cc3)no2)CC1	0%	62*	21%	-14%	-29%	26*
Cc1ccc(C)c(NC(=O)c2ccc3ccccc3n2)c1	x	39	287%	-14%	2%	30*
N/C(=N\OC(=O)Cc1ccccc1[N+](=O)[O-])c1ccncc1	18%	-7	26%	-1%	5%	-2
Cc1ccc(NC(=O)C(OC(=O)c2cc(C)oc2C)c2ccccc2)cc1 (stereo not drawn)	5%	-3	u	5%	-4%	2
COC(=O)c1ccc(NC(=O)CN(c2cccc(C(F)(F)F)c2)S(C)(=O)=O)cc1	x	x	x	x	0%	x
O=C(Nc1ccc2c(c1)OCCO2)c1ccc(Cl)c(Cl)c1	203%	84*	u	-3%	-16%	45*
O=C(O)CSc1nc2ccccc2[nH]1	x	-4	u	-7%	-7%	1
Cc1ccccc1N1CCN(C2CCCN(C(=O)CCC(F)(F)F)C2)CC1 (stereo not drawn)	4%	x	u	9%	-2%	-1
Cc1nc2c(C#N)c(-c3ccc(Cl)cc3)ccn2n1	16%	-6	0%	-1%	6%	-3
COC(=O)c1cc(C(=O)c2ccc(C(C)(C)C)cc2)c[nH]1	-27%	97*	24%	2%	x	32*
COc1ccc(/C=C2\N=C(SC)N(C)C2=O)cc1	15%	18	0%	-20%	10%	12*
CCN1CCN(C(=S)Nc2cccc([N+](=O)[O-])c2)CC1	-15%	-16	109%	-8%	1%	3
COc1ccc(NC(=O)c2ccc3c(=O)n4nc(Nc5ccccc5C)sc4nc3c2)cc1Cl	x	x	x	x	2%	x
CN(Cc1ccccc1)S(=O)(=O)c1ccc2[nH]cc(C(=O)NCC3CCCO3)c(=O)c2c1 (stereo not drawn)	73%	111	0.93µM*	-46%	1%	38
CC(=O)Nc1ccc(S(=O)(=O)NC(=O)C23CC4CC(CC(C4)C2)C3)cc1	x	-10	0.93µM*	1%	-2%[11.4 µM]	-3
O=[N+]([O-])c1ccccc1S(=O)(=O)NCCSCc1ccco1	-27%	x	u	x	25µM*	x
C=C(C)Cn1c(CCn2c3ccccc3c3ccccc32)n[nH]c1=S	11%	-17	7.4µM*	9%	1%	7
O=C(Nc1ccc(F)cc1)Nc1nnc(Cc2ccccc2)s1	u	x	4.7µM*	15%	0%	3
COc1ccc(NC(=O)c2cccc3c(=O)c4c([nH]c23)CCCC4)cc1	x	x	x	x	0%	x
